# Compounds with a hit are over-represented: about 11% of the library has one in this group of screens.
# IMPase inh – IMPase inhibition in cells; 120,000 tested, under 10 active; P97697; inhibition (IP1 accumulation), % at 46.1 µM; CHO-M1 cells, IP1 accumulation, HTRF TR-FRET ratio; active = well fitted curve in the direction sought with a large enough effect in the signal ratio, not every such curve was filed as active; inconclusive = small, poorly fitted or top-dose-only effect, or a change in a side signal; inactive = no such curve, though single readings can be large or run the other way; the % refers to the signal ratio;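 note: cells stimulated with carbachol in lithium chloride buffer; plate controls were DMSO basal wells for no effect and reference inhibitor wells for full effect; higher means more IMPase inhibition seen as more IP1 and lower FRET ratio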
#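 Measured: the HTRF emission ratio (665/620 nm) plus the 620 nm donor channel, each fitted to the Hill equation to give AC50. Cells were CHO-M1 given compounds up to 46 uM and a 30 min carbachol stimulation at 37C.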
# PNC inhibitor – inhibitors of perinucleolar compartment assembly; PC3M PTB-GFP, PNC prevalence imaging, 16 h; hits give low values; activity change (PNC), negative = inhibition, % at 10 µM; 140,000 compounds, 3.1% hits;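 active = readout at or below -70, meaning at least 70% loss of cells showing the perinucleolar compartment, a nuclear body marking cancer cells; inconclusive = readout between -30 and a set limit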;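 note: plate controls were DMSO wells for no effect and camptothecin positive control wells for full effect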
#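 Compounds are pinned in duplicate onto adhered PC3M cells stably expressing GFP-tagged PTB and incubated 16 h at 37 C. Cells are then fixed, nuclei stained with Hoechst, and PNC-positive cells counted.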
# ALDH1A1 inh – ALDH1A1 (human) enzyme inhibition; Purified ALDH1A1, NADH fluorescence, propionaldehyde substrate; Potency, µM (top dose mostly 75.3 µM), inactives show top-dose activity, negative = inhibition, usual class: inhibitors; 220,000 compounds, 7.3% hits; active = well fitted inhibition curve with a large enough effect, not every such curve was filed as active; inconclusive = small, poorly fitted or top-dose-only effect, or another doubt; inactive = no such curve, though single readings can be large or run the other way;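 note: potency is the fitted concentration of half-maximal effect; plate controls were no enzyme wells and a reference inhibitor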
# Target sequence (P00352 whole entry, looked up): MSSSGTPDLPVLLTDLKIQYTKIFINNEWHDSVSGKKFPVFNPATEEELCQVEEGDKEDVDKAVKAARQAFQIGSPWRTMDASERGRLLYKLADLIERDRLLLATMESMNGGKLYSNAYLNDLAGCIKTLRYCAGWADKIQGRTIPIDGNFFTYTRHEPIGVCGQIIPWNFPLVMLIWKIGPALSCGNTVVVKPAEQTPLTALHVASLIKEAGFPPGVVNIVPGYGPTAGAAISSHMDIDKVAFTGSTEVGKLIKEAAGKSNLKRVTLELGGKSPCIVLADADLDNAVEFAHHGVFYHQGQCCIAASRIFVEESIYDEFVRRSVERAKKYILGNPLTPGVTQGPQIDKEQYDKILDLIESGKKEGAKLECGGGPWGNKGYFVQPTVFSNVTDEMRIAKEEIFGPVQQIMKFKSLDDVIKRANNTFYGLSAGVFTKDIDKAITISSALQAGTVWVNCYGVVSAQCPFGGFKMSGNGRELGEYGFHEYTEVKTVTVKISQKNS
# HPGD inh – blocks human HPGD enzyme activity; Potency, µM, for inactives: at the highest dose activity change, negative = inhibition, usual class: inhibitors; 150,000 compounds, 4.3% hits; purified HPGD, NADH fluorescence kinetic, PGE2 substrate; P15428; active = well fitted inhibition curve with a large enough effect, not every such curve was filed as active; inconclusive = small, poorly fitted or top-dose-only effect, or another doubt; inactive = no such curve, though single readings can be large or run the other way; note: potency is the fitted concentration of half-maximal effect
#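 NADH formation kinetics: reaction with 30 uM PGE2 and 1 mM NAD+ (final), 20 nM enzyme, Tris-HCl pH 8 with Tween 20, after 15 min compound preincubation at room temperature. Fluorescence change, last versus first of five reads.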
# NPSR antag – neuropeptide S receptor (human) antagonism, cAMP; Q6W5P4; CHO-NPSR cells, cAMP TR-FRET, antagonist mode; Potency, µM (titrated, usually from 38.3 µM), for the others: at the highest dose activity change, negative = inhibition, most hits filed as inhibitors; 220,000 compounds, 1% hits; AID 1461; note: potency is the fitted concentration of half-maximal effect; nearly all actives have a fitted effect of over 50% in size
# IMPase Li cell – membrane-permeable IMPase blocker, potentiated with lithium | CHO-M1 cells, IP1 TR-FRET (IP-One), carbachol + lithium | Potency, µM (series often up to 59.4 µM), for the others: top-dose activity, negative = IMPase inhibition, actives largely listed as inhibitors | 210,000 compounds, 0.35% hits | AID 1457;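 note: IP1 builds up when IMPase is blocked and the TR-FRET signal falls; potency is the fitted concentration of half-maximal effect; plate controls were basal vehicle for no effect and high inhibitor control for full effect; nearly all actives have a fitted effect of over 50% in size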
#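 CHO cells stably expressing M1 receptor (2000/well) were cultured 16–30 h, then exposed to compounds with a small lithium addition for 30 min at 37C. IP1 was measured by TR-FRET competition; AC50 from Hill fits.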
# Starred values were filed as active, the others as inactive; ? = inconclusive; . = no result shown; [ ] = dose if it differs, or a comment. Unless noted, calls come from the whole dose curve; as a rule, active = well fitted curve in the direction sought with a large enough effect; inconclusive = small, poorly fitted or top-dose-only effect, or another doubt; inactive = no such curve, though single readings can be large; an effect the other way counts as inactive or inconclusive. Unless noted, % is set by controls: 0 for no effect and ±100 for the full control effect.
SMILES,IMPase inh,PNC inhibitor,ALDH1A1 inh,HPGD inh,NPSR antag,IMPase Li cell
CC(C)N(C(=O)CSc1nnc(NC(=O)Cc2cccs2)s1)C(C)C,.,.,-7%,.,-19%,-12%
Cc1ccc(C(=O)Nc2cccc(C(F)(F)F)c2)cc1NC(=O)c1csc(-c2ccncc2)n1,.,.,.,.,-32%,.
COC(=O)c1c(-c2cc(OC)c(OC)c(OC)c2)c2ccnc(OCc3ncccn3)c2c(=O)n1Cc1ccnc(C)c1,1,.,-7%,-26%,?,-8%
Cn1c(=O)c2c(ncn2CCCc2ccccc2)n(C)c1=O,5,-89*,-8%,3%,14%[7.67 µM],2%[38.3 µM]
Cc1cc(C)c2cc(CN(Cc3nnnn3C3CCCCC3)CC3CCCO3)c(=O)[nH]c2c1 (stereo not given),10,36,4.5µM*,-3%,-29%[46.1 µM],12%[38.3 µM]
O=C(O)c1cc2cc(Cl)ccc2[nH]1,.,.,4%,-16%,.,-7%
CCOc1ccc(NC(=S)Nc2ccc(OC)cc2)cc1,.,.,2%,.,6%,-4%
CCN(CC)c1ccc(/C=N/Nc2nc3ccccc3[nH]2)cc1,.,-18,?,?,5µM*,3%
O=C(Nc1cc2ccccc2oc1=O)c1ccccc1,.,.,-6%,.,-19%,-10%
CC1CCC2(CC1)C(Nc1cccc(Cl)c1)=NC(=S)N2CC#N (stereo not given),0,1,-4%,-16%,?,25%
CC(=O)N1CCCc2cc(S(=O)(=O)N(C)Cc3ccccc3)ccc21,2,5,?,32µM*,-1%[46.1 µM],16%[38.3 µM]
CCOC(=O)c1sc2nc3n(c(=O)c2c1C)CCCCC3,-4,51,?,-14%,-16%[46.1 µM],0%[38.3 µM]
Cc1ccc(NC(=O)/C=C\C(=O)NCC(=O)O)cc1,.,.,28µM*,.,10%,2%
O=C(/C=C\NCC(=O)c1ccccc1)c1ccc(F)cc1,13,56,20µM*,-21%,-18%[46.1 µM],-3%[38.3 µM]
CCCOc1ccc(CSc2nc3ccccc3[nH]2)cc1,8,74,9%,-20%,-4%[46.1 µM],17%[38.3 µM]
CCCCn1c(NCc2ccncc2)nc2ccccc21,.,.,18%,.,-3%,12%
Cn1nnc(NC(=S)NC(=O)c2ccco2)n1,19,35,3.5µM*,?,3%[46.1 µM],-14%
O=[N+]([O-])c1ncn(Cc2c(Cl)cccc2Cl)n1,.,-22,-5%,-12%,19%,0%
CC(=O)Nc1ccc(OC(=O)c2cc3ccccc3oc2=O)cc1,6,51,5%,-8%,-6%[46.1 µM],-5%[38.3 µM]
O=C(C1CCCN(S(=O)(=O)c2cccc3nonc23)C1)N1CCN(c2ccccc2Cl)CC1 (stereo not given),-2,-21,?,14µM*,-30%,6%
O=S(=O)(Cc1cc(Oc2ccccc2)nc(-c2ccccc2)n1)c1ccccc1,9,-102*,4%,-15%,?,16%[38.3 µM]
C#CCN1C(=O)C(O)(CC(=O)c2ccc3c(c2)OCCO3)c2ccccc21 (stereo not given),7,21,1µM*,-23%,-6%[46.1 µM],1%[38.3 µM]
COCCNC(=O)c1ccc(NC(C)=O)cc1,1,-21,-2%,20µM*,-4%[46.1 µM],22%[38.3 µM]
COc1cccc(NC(=O)CSc2ccccn2)c1,-1,-26,20µM*,28µM*,-20%[46.1 µM],3%[38.3 µM]
N#CCCn1cc(C(=O)Nc2ccc([N+](=O)[O-])cc2)c(-c2cccs2)n1,.,73,22µM*,-15%,-11%,2%
COc1ccc2[nH]c(=O)c(CN(CCO)S(=O)(=O)c3c(C)ccc4nsnc34)cc2c1,7,?,?,?,-10%[46.1 µM],21%[38.3 µM]
COc1ccc2c(C)cc(SC3CCOC3=O)nc2c1 (stereo not given),.,.,-15%,.,-10%,-7%
COc1ccc(/C=C/CN2CCCC(CO)(Cc3cccc(Cl)c3)C2)cc1 (stereo not given),.,.,20µM*,.,?,23%

# High-throughput results from PubChem.
